Source: PubChem
Mtb FBA inh – Mtb fructose-bisphosphate aldolase inhibition; 360,000 compounds, 2.3% hits; P9WQA3; inhibition, % at 1 µM; purified M. tuberculosis FBA, fluorescence read-out;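 also: 0% = vehicle and 100% = reference inhibitor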
Target sequence (P9WQA3 whole entry, looked up): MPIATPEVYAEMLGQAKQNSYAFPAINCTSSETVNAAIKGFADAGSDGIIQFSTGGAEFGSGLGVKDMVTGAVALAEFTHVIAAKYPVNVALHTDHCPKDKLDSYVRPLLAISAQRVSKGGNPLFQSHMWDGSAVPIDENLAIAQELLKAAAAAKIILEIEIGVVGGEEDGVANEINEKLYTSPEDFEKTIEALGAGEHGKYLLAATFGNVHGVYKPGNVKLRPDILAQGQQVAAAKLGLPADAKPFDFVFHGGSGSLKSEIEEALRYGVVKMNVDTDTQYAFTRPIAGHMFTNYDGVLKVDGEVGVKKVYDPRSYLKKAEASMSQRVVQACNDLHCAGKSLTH
BioA inh – inhibitors of Mycobacterium tuberculosis BioA enzyme; purified M. tuberculosis BioA enzyme, plate reader; inhibition, % at 9.99 µM; 360,000 compounds, 0.096% hits; in the data active = inhibition above about 40%
Vc quorum ag – inducers of Vibrio cholerae quorum light production without autoinducers; V. cholerae BH1578 lux reporter, luminescence, 6 h; activation, % at 18.7 µM; 350,000 compounds, 0.16% hits; in the data active = activation mostly above about 9.7%, no sharp cut-off
GDH-TPI counter-1 – inhibits GDH-TPI coupling enzymes, artifact for Mtb FBA screen. 360,000 compounds, 1.2% hits. GDH-TPI coupled enzyme counterscreen, NADH absorbance. inhibition, % at 4.8 µM. AID 588335; in the data active = inhibition above about 30%;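 also: 0% = DMSO wells and 100% = wells lacking the enzyme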
Mtb FBA confirm – confirmation of M. tuberculosis fructose-bisphosphate aldolase inhibitors; shares compounds with Mtb FBA inh; purified M. tuberculosis FBA, fluorescence read-out; inhibition, % at 1 µM; 5,600 compounds, 78% hits; AID 651616;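 also: 0% = vehicle wells and 100% = reference inhibitor wells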
GDH-TPI counter-2 – inhibits GDH-TPI coupling enzymes, flagging Mtb FBA hits; shares compounds with Mtb FBA inh; GDH-TPI coupled enzyme counterscreen, fluorescence; inhibition, % at 1 µM; 5,600 compounds, 81% hits; AID 652141; in the data active = inhibition above about 10%
Active calls of the source: *; i = inactive; / = not tested or not shown; + = active, no number. Rows were chosen to be rich in hits. Some 3% of all compounds tested hit in one or more screens of this group. Rule as the data show it, unless noted: active = inhibition above about 27%; inactive = the rest.

SMILES	Mtb FBA inh	BioA inh	Vc quorum ag	GDH-TPI counter-1	Mtb FBA confirm	GDH-TPI counter-2
CC(C)CCNC(=O)c1cc(-c2cccs2)nc2ccccc12	65*	-2	2	11	-2	-4
Cc1ccc(N2C(=O)c3ccccc3C2C(=O)c2cc(C)ccc2O)cc1 (centres undefined)	-7	-1	i	4	/	/
OC[C@@H]1[C@@H](c2ccccc2)C(c2cccc(Cl)c2)=NN1c1ccccc1	50*	0	i	-6	122*	134*
COc1ccc(NC(=O)N[C@H]2CC[C@@H](CCn3cc(-c4ccccc4)nn3)O[C@H]2CO)cc1	/	4	/	/	/	/
CCNC(=O)Nc1ccc2c(c1)C(=O)N(C)[C@@H]1CC[C@H](CC(=O)NCCOC)O[C@@H]1CO2	/	1	/	/	/	/
FC(F)(F)c1ccc(Sc2nnc(-c3cccs3)n2CC2CCCO2)nc1 (centres undefined)	83*	1	4	6	99*	69*
CC(C)CC#Cc1cnc2c(c1)C(=O)N([C@@H](C)CO)C[C@@H](C)[C@H](CN(C)Cc1ccccn1)O2	/	-3	/	/	/	/
O=C1Nc2ccc(S(=O)(=O)NCc3ccccn3)c3cccc1c23	76*	0	i	11	67*	52*
N=c1c(C(=O)NC2CCCCC2)cc2c(=O)n3ccccc3nc2n1Cc1cccnc1	107*	-2	0	9	+	+
CN(C)c1ccc(C=NNC(=S)Nc2ccc(F)cc2)cc1	32*	-1	i	41*	3	2
O=C(O)c1ccc(N/N=C/c2ccc(C(F)(F)F)cc2)cc1	-2	2	0	26	/	/
Cc1cc(N2CCOCC2)nc2ccc(NC(=O)CCC(=O)N3CCC4(CC3)OCCO4)cc12	58*	/	0	11	+	+
CCC(c1nnc(SCC(=O)NC2CCCCC2)n1Cc1ccccc1)N(C)C (centres undefined)	43*	/	i	-7	+	153*
Cc1ccc(-c2cn3c(n2)CCCC3)cc1	38*	1	0	-5	+	159*
O=c1c(-c2c(O)cc(O)c3c(=O)cc(-c4ccc(O)cc4)oc23)c(-c2ccc(O)cc2)oc2cc(O)cc(O)c12	-1	1	0	23	/	/
O=C(O)c1cc(Cl)c2ccccc2c1O	40*	0	/	2	50*	44*
Cc1cccc(NC(=O)COC(=O)CCc2ccc(S(=O)(=O)N3CCOCC3)cc2)c1C	0	0	0	7	/	/
COc1cc(Cl)cc(/C=N\NC(=O)c2ccc3c(c2)OCO3)c1O	27*	-1	-1	29	135*	114*
Cc1cc2oc(=O)cc(CN3CCN(Cc4ccccc4)CC3)c2cc1Cl	-2	0	-7	6	/	/
O=C(CCCCCN1C(=O)c2cccc3cccc(c23)C1=O)NC1CCS(=O)(=O)C1 (centres undefined)	39*	/	i	11	134*	117*
CCOc1cc(/C=N/NC(=O)c2cccnc2)ccc1OCC(N)=O	-2	/	0	14	/	/
CO[C@@H]1CN(C)C(=O)c2cc(NC(C)=O)ccc2OC[C@H](C)N(CCC(F)(F)F)C[C@H]1C	/	0	/	/	/	/
N#C/C(C(=O)NCc1ccccc1)=C1/N=C(NC(=O)c2cccs2)c2ccccc21	-4	/	0	19	/	/
C[C@@H]1CN([C@H](C)CO)C(=O)c2cccc(NC(=O)CCCCCC(=O)Nc3ccccc3N)c2O[C@H]1CN(C)Cc1ccc(-c2ccccc2)cc1	/	-1	/	/	/	/
COCC(=O)Nc1ccc2c(c1)OC[C@@H](C)N(Cc1cc(F)ccc1F)C[C@H](C)[C@@H](OC)CN(C)C2=O	/	0	/	/	/	/
SMILES	Mtb FBA inh	BioA inh	Vc quorum ag	GDH-TPI counter-1	Mtb FBA confirm	GDH-TPI counter-2
CO[C@@H]1CN(C)C(=O)c2cc(NC(=O)C3CCCCC3)ccc2OC[C@H](C)N(C)C[C@H]1C	/	2	/	/	/	/
COc1ccc(C2C3=C(CCCC3=O)Nc3nc(C(F)(F)F)nn32)cc1OC (centres undefined)	1	1	0	1	/	/
COc1ccc2c(C)c(C(=O)O)oc2c1	17	0	-3	6	/	/
Cn1c(O)c(/C=N/NC(=O)c2cc3ccccc3cc2O)c2ccccc21	-8	-2	1	18	/	/
Cc1cc(N2CCN(c3ccccc3)CC2)nc(-c2ccccc2O)n1	7	0	i	7	/	/
Cc1c(OCC(=O)N(C)C)ccc2c3c(c(=O)oc12)CCCCC3	88*	1	i	16	1	-4
COc1cc2ccccc2cc1C(=O)OCC(=O)N1CCOCC1	52*	-2	/	-8	180*	156*
